KKLEB cytotox – CF airway cell cytotoxicity counter-screen; KKLEB CF airway cells viability, ATPlite luminescence, overnight; hits give low values; cells stimulated with P. aeruginosa culture filtrate; activity change (cytotoxicity), % at 5 µM; 0.36% of 360,000 active;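 active = corrected activity change at or below -50% at 5 µM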
ABHD5-PLIN5 inh – ABHD5-PLIN5 protein interaction inhibition; Q00G26+Q8WTS1; Split G. princeps luciferase complementation, luminescence, 4 h; inhibition, % at 4 µM; 0.78% of 360,000 active; AID 602281;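 active = inhibition above the mean inhibition across every tested compound plus 3 SD, cut at about 22% in these data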
CF NFkB inh – cystic fibrosis NF-kB activation inhibition | KKLEB NF-kB-GFP reporter, PAF-induced, GFP fluorescence overnight | inhibition, % at 5 µM | 0.86% of 360,000 active | AID 588850;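 active = at least 50% inhibition at 5 µM, scaled per plate between neutral and stimulator controls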;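 note: PAF is a Pseudomonas aeruginosa culture filtrate used as stimulus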
TRPM1 prom inh – MITF TRPM1 promoter inhibition in SK-MEL-5 cells. inhibition, % at 12.5 µM. 0.83% of 330,000 active. SK-MEL-5 TRPM1 promoter luciferase, 24 h. AID 488899;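 active = mean inhibition across replicates of 60% or more, whatever share of single replicates reaches that level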
Peg3 prom inh-1 – reduces Peg3 promoter-driven luciferase expression in HeLa | HeLa PEG-Prom luciferase reporter, luminescence, overnight | inhibition, % at 20 µM | AID 588405 | 1.7% of 360,000 active;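 active = inhibition of at least 50% at 20 µM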
HIF-2a block – inhibitors of HIF-2a; 786-0 RCC cells HIF-2a reporter, luciferase luminescence, overnight; inhibition, % at 18.8 µM; 0.72% of 360,000 active;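 active = inhibition of the luminescence signal of 40% or more relative to plate controls, in a single-dose primary screen at 18.75 µM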
Peg3 prom inh-2 – confirmation of Peg3 promoter inhibitors | AID 602417 | 84% of 1,300 active | inhibition, % at 20 µM | shares compounds with Peg3 prom inh-1 | HeLa PEG-Prom luciferase reporter, luminescence, overnight;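 active = at 20 µM dose, 40% or more inhibition averaged across four replicates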
A number is an active result; i = inactive; nt = not tested or not shown; ! = not confirmed by another sample. In the library only some 3% were active in any assay of this set; here they are far more common.

SMILES | KKLEB cytotox | ABHD5-PLIN5 inh | CF NFkB inh | TRPM1 prom inh | Peg3 prom inh-1 | HIF-2a block | Peg3 prom inh-2
COc1ccc(-c2sc3ccccc3c2C#Cc2cncn2C)cc1 | i | i | i | i | 52 | i | i
CC(C)CN(C(=O)COC(=O)c1cncc(Br)c1)c1c(N)n(Cc2ccccc2)c(=O)[nH]c1=O | i | i | i | i | i | i | nt
CCOC(=O)C1=C(COCCN)NC(C)=C(C(=O)OC)C1c1ccccc1Cl (stereo not given) | i | i | i | i | 69! | i | 89
CN=c1scc(-c2cccs2)n1/N=C/c1ccccc1O | -69 | i | i | 87 | 91 | 90 | 95
O=C(/C=C/c1cccc([N+](=O)[O-])c1)Nc1ccc(NC(=O)c2cccs2)cc1 | i | i | i | i | i | i | nt
CCCC(C)NC(=O)COc1ccc(S(=O)(=O)N2CCCC2)cc1 (stereo not given) | i | i | i | i | i | i | nt
CCCN(CCC)Cc1cc(=O)oc2cc(C)c(Cl)cc12 | i | i | i | nt | i | i | nt
CCC1CSC(Nc2ccc(C(=O)/C=C/c3ccc(OC)c(OC)c3)cc2)=N1 (stereo not given) | i | i | i | i | 91 | i | nt
O=c1c2cc([N+](=O)[O-])ccc2sn1-c1ccccc1 | i | i | i | nt | i | i | nt
Cc1oc2c(c1C(=O)O)C(=O)c1ccccc1C2=O | i | i | i | i | i | i | nt
CN1CCN(c2nc(-c3ccccc3)nc3c2oc2ccccc23)CC1 | i | i | i | i | 65.9 | i | i
O=C(O)C(=Cc1cccc([N+](=O)[O-])c1)c1ccccc1 | i | i | i | nt | i | i | nt
COc1ccc(CN(C)C(=O)c2cc(-c3ccccc3)nc3ccc(C)cc23)c(OC)c1OC | i | i | i | i | 59 | i | 60
CSCCC(NC(=O)COc1ccccc1)C(=O)N1CC(C)OC(C)C1 (stereo not given) | i | i | i | i | i | i | nt
COc1ccccc1N1CCN(C(=O)C(Sc2ccccc2)c2ccccc2)CC1 (stereo not given) | i | i | i | i | 52.4 | i | 40.9
NCCc1c(-c2ccccc2)n(-c2ccccc2)c2ccccc12 | i | i | i | i | 106.8 | i | 99.3
O=C(OCC(=O)N1CCCCCC1)c1ccc(F)cc1F | i | i | i | i | i | i | nt
COc1ccc(-c2nn(-c3ccccc3)cc2C(=O)O)cc1N | i | i | i | i | i | i | nt
COc1ccc(-c2nc(NC(=O)c3n[nH]c(=O)c4ccccc34)sc2C)cc1 | i | i | i | i | 60 | i | 48
O=[N+]([O-])c1cc(S(=O)(=O)Nc2ccccc2)ccc1N1CCN(c2ccc(O)cc2)CC1 | i | i | i | i | i | i | nt
CCCCCCCC[n+]1cccc(C(=O)N(CC)CC)c1 | i | i | i | i | i | i | nt
COc1cc(/C=C(/C#N)C(=O)NCCc2c[nH]c3ccccc23)ccc1OCc1ccccc1F | i | i | i | i | 89 | i | nt
CCOC(=O)c1c(NC(=O)c2cccs2)sc(C)c1CC | i | i | i | i | i | i | nt
O=C(COC(=O)c1c2c(nc3ccccc13)/C(=C\c1cccs1)CCC2)Nc1ccccc1 | i | i | i | i | 54.5 | i | 60.0
CC(C)NC(=O)NC(=O)COC(=O)c1c2c(nc3ccccc13)CCC2 | i | i | i | i | 92.3 | i | 85.6
COc1ccccc1C(=O)Nc1nc2ccccc2[nH]1 | -73.6 | i | i | 96.3 | 97.8 | 93.4 | 91.8
COc1ccc(C(=O)Nc2cccc(C(=O)N/N=C/c3ccc(OC)cc3OC)c2)cc1 | i | i | i | i | 74 | 58 | 77
COc1ccc(-c2nn(-c3ccccc3)cc2/C=N/NC(=S)NC(C)C)cc1OC | i | i | i | i | i | i | nt

From PubChem
